Reference: PubChem BioAssay AID686979 (National Center for Advancing Translational Sciences (NCATS), 2013)
Among all 420,000 compounds or so, about 50,000 (12%) were called active. Not shown: some 26% with an inconclusive outcome. The sample holds actives, similar compounds and a random draw of the others, so the mix is not that of the screen. Unmarked numbers belong to inactive results. Calls follow the shape of the dose curve; as a rule, active = well fitted inhibition curve with a large enough effect; inconclusive = small, poorly fitted or top-dose-only effect; inactive = flat fitted curve, though single readings scatter.

assay: qHTS for Inhibitors of human tyrosyl-DNA phosphodiesterase 1 (TDP1): qHTS in cells in presence of CPT; conditions: chicken DT40 Tdp1-/-;hTDP1 cells + 20 nM CPT, ATP luminescence, 48 h; series mostly up to 46.2 µM; activity change, negative = growth inhibition: at the top concentration; also: nearly all actives have a fitted effect of over 55% in size
Summary of the method: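 Chicken DT40 Tdp1-/- cells stably complemented with human TDP1 were seeded at 400 cells/well in medium containing 20 nM camptothecin, exposed to pin-transferred compounds, and grown at 37 °C for at least 48 hr. Viability was read as ATP luminescence.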
% is scaled to controls: 0 for no effect and ±100 for the full control effect; potency is read from the fitted curve at half-maximal effect.

| Compound | activity change, negative = growth inhibition | Potency |
| --- | --- | --- |
| NN=C(NN=Cc1ccccc1)c1ccccc1 | – | 8.2 µM (active) |
| COC(=O)c1ccc(NC(=O)CSc2nnc(CNc3ccc(OC)cc3)n2C)cc1 | 5.11% | – |
| O=C(NCCS(=O)(=O)c1ccc(Br)cc1)c1ccccc1Cl | 1.81% | – |
| COC(=O)CSc1nc(C2CC2)nc2ccccc12 | -15.9% | – |
| Cc1ccc(N/C=C/C(=O)c2ccccc2)cc1C | 0.497% | – |
| Oc1ccc(CNc2ccccc2O)cc1 | – | 25.9 µM (active) |
| Cc1cc2c(cc1S(=O)(=O)NCc1ccc(Cl)cc1)OCC(=O)N2 | -4.04% | – |
| O=C(Nc1ccc(-c2ccc3nncn3n2)cc1)C1CCCCC1 | -21.7% | – |
| Cc1ccc(-c2ccc(/C=N/NC(=O)CN3CCOCC3)o2)cc1[N+](=O)[O-] | – | 23.1 µM (active) |
| COc1cccc(Nc2ncc3ncc(=O)n(C4CC4)c3n2)c1 | – | 14.6 µM (active) |
| CNc1cnc(-c2cc(OC)c(OC)c(OC)c2)cn1 | 8.84% | – |
| COc1ccc(N2C(=O)CC(SC(C)C)C2=O)cc1 (stereo not drawn) | -5.56% | – |
| CCCCCC(=O)Nc1ccc(-c2cn3cccnc3n2)cc1 | -3.88% | – |
| CC(Oc1ccccc1)C(=O)NN1Cc2ccccc2C1=N (stereo not drawn) | 23.1% | – |
| CCC1C(=O)NCCN1C(=O)c1ccc2nc(Cc3ccc(OC)cc3)oc2c1 (stereo not drawn) | -10.2% | – |
| COCCNC(=O)c1cc2c(Br)ccc(Br)c2nc1N | 1.46% | – |
| COC(=O)c1ccc(C(=O)OC)c(NC(=S)N2CCN(c3ccc(F)cc3)CC2)c1 | -26.1% | – |
| COc1cc(Cl)c(NC(=O)C(NS(=O)(=O)c2cccs2)C(C)C)c(OC)c1 (stereo not drawn) | -25.9% | – |
| COc1ccc(OCC(=O)N2CCOCC2)cc1 | -13.8% | – |
| Nc1c(-c2cccc(Cl)c2)cnn1-c1cccc([N+](=O)[O-])c1 | -19.7% | – |
| CCOC(=O)C1=C(COC(=O)[C@H](C)NS(=O)(=O)c2ccccc2F)NC(=O)NC1C (stereo partly drawn) | – | inactive |
| CC(O)CN(Cc1ccc(Cl)cc1)CC(C)O (stereo not drawn) | 1.11% | – |
| COC(=O)c1ccc(COc2ccc(/C=N/NC(=O)C(=O)Nc3ccc(OC)cc3)cc2OC)o1 | -8.05% | – |
| Cc1cc(=O)oc2cc(OCC(=O)N3CCN(c4ccc(F)cc4)CC3)c(Cl)cc12 | -12% | – |
| COc1ccc(-n2c(C)cc(C(=O)CSc3nnc(-c4cccs4)o3)c2C)cc1 | – | 16.4 µM (active) |
| CC(C)C1C2=C(CC(C)(C)CC2=O)ON1c1ccccc1 (stereo not drawn) | – | 25.9 µM (active) |
| COC(=O)[C@@H](Cc1ccccc1)NC(=O)NCCc1ccccc1 | 0.102% | – |

| Compound | activity change, negative = growth inhibition | Potency |
| --- | --- | --- |
| COc1ccccc1C(=O)NC(=O)COC(=O)c1ccco1 | 17.6% | – |
| CCOC(=O)Nc1ccccc1N1C(=O)c2ccccc2C1=O | -2.91% | – |
| O=C(Nc1ccc(Cl)cc1)c1cc2nc(C3CC3)cc(C(F)(F)F)n2n1 | -14.9% | – |
| CC(=O)c1ccc(NS(=O)(=O)c2ccc(-c3cc(C)no3)s2)cc1 | -24.3% | – |
| CCOC(=O)N1CCC(=NNC(N)=O)CC1 | – | inactive |
| COc1ccc(CCNC(=O)COC(=O)c2cc(=O)c3ccccc3o2)cc1 | 2.28% | – |
| Cc1cccc(CNS(=O)(=O)c2ccc(-c3cnc(C4CC4)o3)cc2)c1 | – | 16.4 µM (active) |
| Cc1ccc(C(=O)NC(=S)Nc2ccc(N3CCOCC3)cc2)cc1 | -29.5% | – |
| OC(COc1ccccc1)Cn1cc(Br)cn1 (stereo not drawn) | 5.11% | – |
| Cc1cc(C)c2c(NC(=O)C3CC3)nn(C)c2n1 | -6.29% | – |
| CC1(C(=O)NCc2ccccc2)CSCC(=O)N1CCCn1ccnc1 (stereo not drawn) | 15.7% | – |
| COc1cccc(NC(=O)N2CCN(C(=O)c3nsc4ccccc34)CC2)c1 | 5.7% | – |
| CCNC(=O)c1ccc(OCC(=O)Nc2ccc(F)cc2)c(OC)c1 | 0.955% | – |
| COc1ccccc1C(=O)NCCC(=O)NC1=NCCS1 | -4.1% | – |
| CCN(CC)S(=O)(=O)c1ccc2[nH]c(=O)cc(C(=O)N(C)C3CCS(=O)(=O)C3)c2c1 (stereo not drawn) | 3.51% | – |
| O=C(NCCCNC(=O)c1ccccc1Cl)c1cnccn1 | 14.9% | – |
| OCC[C@H]1C[C@H](O)[C@@H](O)[C@]2(CCCCO2)O1 | -0.0748% | – |
| COc1ccc(C(=O)NNC(=S)NC(=O)c2ccccc2)cc1 | – | 9.2 µM (active) |
| Cc1ccc(C(=O)NCCSc2c(C)[nH]c3ccccc23)cc1C | – | 18.4 µM (active) |
| CCN(CC)c1ccc(NC(=O)c2ccc(Cl)nc2)cc1 | – | 2.91 µM (active) |
| C=CCn1c(SCC(=O)NC(=O)Cc2ccccc2)nc2ccccc2c1=O | 0.809% | – |
| Cc1ccc(NS(=O)(=O)c2ccc(-c3ccc(=O)[nH]n3)o2)c(C)c1 | -23% | – |
| CS(=O)(=O)c1ccc2nc(NC(=O)CN3CCCCCC3)sc2c1 | -8.7% | – |
| O=C(NCc1ccccc1Cl)C(=O)NCC1CCCN1S(=O)(=O)c1cccs1 (stereo not drawn) | -14.6% | – |
| COc1ccc(CN2CC(C(=O)NC3CCCCC3)CC2=O)cc1 (stereo not drawn) | 1.05% | – |
| COCCNC(=O)c1snc2ccc(Cl)cc12 | -8.22% | – |
